Structures are written as SMILES. Active and inactive are the calls of the source.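 The calls were made as follows, unless noted: active = fluorescence slope after compound addition differing from the mean of all screened samples at 99.7% confidence, in either direction; inactive = the rest.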

Here are results for 14 molecules from PubChem BioAssay.

A short description of assay [1]: inhibitors of TNFa-induced NFkB p65 translocation, primary screen, imaging, HUVEC, MLSMR starter and 10KST1 sets (AID 438;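 active = inhibition above 20% together with a positive visual image hit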;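 also: compound added about 3h40 before a 20 min TNFalpha stimulation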;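 as to inhibition: signal is the nuclear over cytoplasmic p65 intensity ratio per well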). The conditions noted are these: HUVEC TNFa-induced p65 nuclear translocation; cell count: measured here: nuclei count (cytotoxicity indicator), at 2.08 µM; inhibition: at 2 µM, stronger effect = higher value, 0% TNFa-plus-vehicle, 100% no-TNFa wells.
A short description of assay [2]: reduction of polyQ htt aggregates in cells – imaging, exon1htt(103Q)mCFP cells, high-content imaging, primary screen (AID 483;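 active = visual image review flags a hit and inhibition of aggregation exceeds 20%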;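 also: compound exposure lasted 3 days before fixation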;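 as to nuclei count: percent of the per-plate median nuclei count of sample wells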). The conditions noted are these: exon1htt(103Q)mCFP cell line, aggregate imaging, at 2 µM; inhibition of aggregation: stronger effect = higher value; nuclei count: measured here: cell count, toxicity.
A short description of assay [3]: endothelial E-selectin expression blockers – imaging, HUVEC, immunofluorescence, MLSMR starter and 10KST1 sets, primary screen (AID 487;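 active = visually confirmed hit in the image check and inhibition above 20%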;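 as to inhibition: signal is fraction of cell area covered by stained E-selectin grains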;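 as to nuclei count: 100% = median nuclei count of all wells on the same plate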). The conditions noted are these: HUVEC TNFalpha-induced E-selectin immunofluorescence imaging, at 2 µM; inhibition: stronger effect = higher value; nuclei count: measured here: cell number, toxicity.
Assay [4] has as its target Voltage-gated potassium channel subunit beta-2 (Rattus norvegicus) (UniProt P62483). Description: inhibitors of rat Kvbeta2 reductase activity – biochemical, NADPH fluorescence, primary screen (AID 622;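 active = fluorescence slope higher than the sample average by over 3 SD, cut at about -0.22 in these data, passing the limit was not always enough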;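 also: slope of raw intensity against log time taken from 70 to 1610 s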). The conditions noted are these: recombinant KvBeta, 4-cyanobenzaldehyde reduction, at 10 µM, stronger effect = higher value.
Assay [5] has the same target. Kind of assay: enhancers of rat Kvbeta2 NADPH turnover – biochemical, NADPH fluorescence, primary screen (AID 623;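 active = NADPH fluorescence slope more negative than the mean of all samples by about 3 SD, 99.7% confidence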;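 also: fluorescence intensity change per second fitted from 20 to 320 s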). The conditions noted are these: Recombinant KvBeta, NADPH fluorescence decrease slope, 10 min; at 10 µM; stronger effect = lower value.
Assay [6] has as its target Alpha-2C adrenergic receptor (Homo sapiens) (UniProt P18825). Description: compounds altering alpha2C-coupled GIRK flux – cell-based, HEK293 alpha2C/GIRK1/2, thallium flux, primary screen (AID 624).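 Also: slope of fluorescence ratio to pre-addition baseline per second over 15 to 24 s.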 The conditions noted are these: thallium flux BTC fluorescence, at 10 µM, actives lie on both sides.
Assay [7] is described as follows: blockers of RIG-like receptor reporter activation – cell-based, Sendai virus stimulus, luciferase, 10K MLSCN set, TLR/RLR signaling modifier project, primary screen (AID 602276;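 active = inhibition at or above 50% at 10 µM; inactive = inhibition below 50%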;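 also: firefly luciferase from ISG56 promoter only with Renilla not read in this screen; 0% = Sendai virus plus DMSO and 100% = medium plus DMSO without virus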). The conditions noted are these: HEK293 RL24 IRF3 luciferase reporter, at 10 µM, stronger effect = higher value.
Assay [8] in a line: TLR3 IRF3 reporter activation blockers – cell-based, poly I:C stimulus, luciferase, 10K MLSCN set, primary screen (AID 602277;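 active = inhibition of the reporter signal at or above 50%; inactive = inhibition below 50%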). The conditions noted are these: HEK293-TLR3 RL24 IRF3 luciferase reporter, at 10 µM, stronger effect = higher value. (In a reporter assay the amount or activity of a reporter protein is the signal.)

Sequence of Alpha-2C adrenergic receptor (Homo sapiens) (P18825 whole entry, looked up): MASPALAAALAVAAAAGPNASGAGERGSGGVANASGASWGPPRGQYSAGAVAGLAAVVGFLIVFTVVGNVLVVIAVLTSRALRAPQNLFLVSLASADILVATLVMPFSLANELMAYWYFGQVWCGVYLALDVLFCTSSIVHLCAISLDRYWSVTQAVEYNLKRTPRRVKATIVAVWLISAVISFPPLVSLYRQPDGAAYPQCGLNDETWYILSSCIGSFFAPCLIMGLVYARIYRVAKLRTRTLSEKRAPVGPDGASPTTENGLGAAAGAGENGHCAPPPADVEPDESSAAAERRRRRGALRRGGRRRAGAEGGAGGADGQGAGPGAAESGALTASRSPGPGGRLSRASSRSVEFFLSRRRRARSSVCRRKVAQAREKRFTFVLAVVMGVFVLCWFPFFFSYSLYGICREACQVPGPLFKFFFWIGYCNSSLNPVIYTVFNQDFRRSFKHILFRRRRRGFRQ
Sequence of Voltage-gated potassium channel subunit beta-2 (Rattus norvegicus) (P62483 whole entry, looked up): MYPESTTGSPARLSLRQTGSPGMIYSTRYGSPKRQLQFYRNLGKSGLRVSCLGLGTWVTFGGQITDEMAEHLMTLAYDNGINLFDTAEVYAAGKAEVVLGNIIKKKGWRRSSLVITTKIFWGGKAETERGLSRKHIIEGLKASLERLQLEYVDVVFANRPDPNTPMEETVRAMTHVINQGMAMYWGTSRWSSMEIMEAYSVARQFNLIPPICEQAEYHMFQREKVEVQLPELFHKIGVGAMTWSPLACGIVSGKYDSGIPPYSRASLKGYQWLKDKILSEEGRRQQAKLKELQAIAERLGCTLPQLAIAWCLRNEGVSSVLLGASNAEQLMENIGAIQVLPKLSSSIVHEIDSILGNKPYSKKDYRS

In the case of `COc1cc(SC)ccc1C(=O)Nc1ccon1`, the cell count in assay [1] worked out at 461. The inhibition in assay [1] was -10.3% (inactive); in assay [3], 20.1% (inactive); in assay [7] it was -57.7% (inactive); in assay [8] it was -144% (inactive). For the same molecule, the inhibition of aggregation in assay [2] was -0.3% (inactive). Also, the results for the nuclei count in assay [2] and in assay [3] were 93% and 91.2%, respectively. Also, the fluorescence slope in assay [4] is -0.608 (inactive). For the same molecule, the NADPH fluorescence slope in assay [5] is 2.8e-05 (inactive). The slope in assay [6] was 0.00729 (inactive).

For `NC(=O)CCS(=O)(=O)CCN1CCCCC1`, in assay [1], the cell count was determined as 361. Moreover, the inhibition in assay [1] was 5.7% (inactive); in assay [3], -14.9% (inactive); in assay [7], 19.5% (inactive); in assay [8], 23.8% (inactive). Further, the inhibition of aggregation in assay [2] was 2.7% (inactive). Moreover, the nuclei count in assay [2] came out at 89.8%; in assay [3] it was 116%. In assay [4], the fluorescence slope was -0.435 (inactive). Further, the NADPH fluorescence slope in assay [5] is 4.4e-05 (inactive). In assay [6], the slope is 0.0056 (inactive).

`c1ccc(CC2CCN(c3nc4ccccc4n4nnnc34)CC2)cc1`: the cell count in assay [1] was 373. The inhibition in assay [1] was -13.8% (inactive); in assay [3], -63.7% (inactive); in assay [7], 7.26% (inactive); in assay [8] it was 13.6% (inactive). Also, the inhibition of aggregation in assay [2] was -7.8% (inactive). Further, the nuclei count in assay [2] was found to be 102%; in assay [3] it was 114%. Moreover, the fluorescence slope in assay [4] was -0.312 (inactive). Moreover, the NADPH fluorescence slope in assay [5] is -3.7e-05 (inactive). Also, in assay [6], the slope is 0.00583 (inactive).

On to `CC(C)CCNc1cc(=O)n(C)c(=O)n1C`, for which the cell count in assay [1] came out at 686. Besides, the inhibition in assay [1] is -3.9% (inactive); in assay [3], 28.9% (inactive); in assay [7] it was 0.49% (inactive); in assay [8], 8.23% (inactive). The inhibition of aggregation in assay [2] is -15.5% (inactive). In addition, the nuclei count in assay [2] is 108%; in assay [3], 88%. Also, the fluorescence slope in assay [4] was -0.459 (inactive). The NADPH fluorescence slope in assay [5] is 5e-05 (inactive). The slope in assay [6] was 0.00778 (inactive).

On to `CCOc1ccc(NC(=O)CSc2nccn2C)cc1`, for which the cell count in assay [1] amounted to 309. For the same molecule, the inhibition in assay [1] is 15.3% (inactive); in assay [3] it was -28.1% (inactive); in assay [7], -18.3% (inactive); in assay [8], -80.7% (inactive). In addition, the inhibition of aggregation in assay [2] is 3.1% (inactive). Moreover, the values for the nuclei count in assay [2] and in assay [3] were 106% and 114%, respectively. Also, the fluorescence slope in assay [4] is -0.28 (inactive). In addition, the NADPH fluorescence slope in assay [5] was 1e-05 (inactive). Moreover, the slope in assay [6] was 0.00367 (inactive).

Take `Cc1ccc(C)c(S(=O)(=O)NCc2cccnc2)c1`: the cell count in assay [1] is 597. The inhibition in assay [1] was -0.6% (inactive); in assay [3], -89.8% (inactive); in assay [7], 141% (active); in assay [8], 100% (active). In assay [2], the inhibition of aggregation is -6.9% (inactive). Besides, the nuclei count in assay [2] stood at 114%; in assay [3], 119%. Also, the fluorescence slope in assay [4] was -0.467 (inactive). Moreover, in assay [5], the NADPH fluorescence slope was -5.5e-05 (inactive). Besides, the slope in assay [6] was 0.00658 (inactive).

Regarding `CC(=O)C(Sc1ncnc2c1nnn2-c1ccc(F)cc1)C(=O)N(C)C` (centres undefined), the cell count in assay [1] came to 464. Moreover, the inhibition in assay [1] is -2.2% (inactive); in assay [3] it was -51.7% (inactive); in assay [7], -3.3% (inactive); in assay [8], -23.2% (inactive). For the same molecule, the inhibition of aggregation in assay [2] is 2.3% (inactive). In addition, the results for the nuclei count in assay [2] and in assay [3] were 89.3% and 114%, respectively. In addition, the fluorescence slope in assay [4] was -0.492 (inactive). Moreover, the NADPH fluorescence slope in assay [5] is -1.7e-05 (inactive). The slope in assay [6] is 0.00752 (inactive).

As for `O=C1CCCC2=C1C1(CCCC1)N=C(Nc1nc3ccccc3s1)N2`, the cell count in assay [1] turned out to be 687. In addition, the inhibition in assay [1] is -4.4% (inactive); in assay [3], -39.4% (inactive); in assay [7], 10.1% (inactive); in assay [8], 2.82% (inactive). In addition, in assay [2], the inhibition of aggregation was -42.8% (inactive). The nuclei count in assay [2] is 139%; in assay [3], 117%. The fluorescence slope in assay [4] is -0.257 (inactive). Moreover, in assay [5], the NADPH fluorescence slope was -9.3e-06 (inactive). In addition, in assay [6], the slope was 0.00377 (inactive).

Turning to `COc1cc(C2N3CC4(C)CN2CC(C)(C3)C4)ccc1O` (centres undefined), the cell count in assay [1] is 309. In addition, the inhibition in assay [1] was -4.3% (inactive); in assay [3], -33.6% (inactive); in assay [7] it was 0.715% (inactive); in assay [8] it was 25.8% (inactive). Besides, the inhibition of aggregation in assay [2] was 15.8% (inactive). Moreover, the nuclei count amounted to 74.7% in assay [2] and 100% in assay [3]. In assay [4], the fluorescence slope is -0.345 (inactive). Besides, the NADPH fluorescence slope in assay [5] is -5.2e-07 (inactive). Also, in assay [6], the slope is 0.0063 (inactive).

As for `CCCCc1noc2c1/C(=N\O)CC(c1ccccc1)C2` (centres undefined), the cell count in assay [1] came to 365. In addition, the inhibition is 2% (inactive) in assay [1], -65.5% (inactive) in assay [3], -46.5% (inactive) in assay [7] and -152% (inactive) in assay [8]. The inhibition of aggregation in assay [2] is 11.5% (inactive). Further, the nuclei count in assay [2] was determined as 106%; in assay [3], 94.1%. The fluorescence slope in assay [4] was -0.446 (inactive). Besides, the NADPH fluorescence slope in assay [5] was -5.9e-05 (inactive). Besides, the slope in assay [6] was 0.0073 (inactive).

Take `COc1cc2c(cc1NCc1ccccn1)oc1ccccc12`: in assay [1], the cell count amounted to 304. The inhibition in assay [1] was -1.5% (inactive); in assay [3], -27.9% (inactive); in assay [7], -24.8% (inactive); in assay [8], -70.7% (inactive). Moreover, the inhibition of aggregation in assay [2] was 20.3% (inactive). The nuclei count in assay [2] was 66.4%; in assay [3] it was 90.6%. Besides, the fluorescence slope in assay [4] was -0.365 (inactive). Also, the NADPH fluorescence slope in assay [5] was -4.6e-05 (inactive). Also, the slope in assay [6] is 0.00538 (inactive).

Regarding `C=CCn1c(SCC(=O)O)nnc1-c1cccc(Cl)c1`, the cell count in assay [1] is 753. Also, the inhibition in assay [1] is 1.3% (inactive); in assay [3], 19.3% (inactive); in assay [7], 8.76% (inactive); in assay [8] it was 18.9% (inactive). Moreover, the inhibition of aggregation in assay [2] was -0.4% (inactive). Further, the results for the nuclei count in assay [2] and in assay [3] were 103% and 108%, respectively. The fluorescence slope in assay [4] was -0.453 (inactive). Also, the NADPH fluorescence slope in assay [5] is -8e-06 (inactive). Also, the slope in assay [6] is 0.00296 (inactive).

For the molecule `COc1ccccc1N1C(=O)CC(Sc2nc(C)cc(C)n2)C1=O` (centres undefined), in assay [1], the cell count is 613. The inhibition is -8.2% (inactive) in assay [1], -30.9% (inactive) in assay [3], 14.5% (inactive) in assay [7] and 19.3% (inactive) in assay [8]. Besides, the inhibition of aggregation in assay [2] is 15% (inactive). For the same molecule, the nuclei count is 95.3% in assay [2] and 90.9% in assay [3]. Further, the fluorescence slope in assay [4] was -0.447 (inactive). Besides, the NADPH fluorescence slope in assay [5] is -9.1e-05 (inactive). The slope in assay [6] is 0.0075 (inactive).

Take `COc1ccc(CC(=O)NC2CCN(CC(=O)Nc3ccc4c(c3)OCCO4)CC2)cc1OC`: the cell count in assay [1] stood at 635. Further, the inhibition in assay [1] is -1.6% (inactive); in assay [3] it was -29.5% (inactive); in assay [7], 6.1% (inactive); in assay [8] it was -5.8% (inactive). The inhibition of aggregation in assay [2] was -5.8% (inactive). Besides, the nuclei count in assay [2] was 88.5%; in assay [3], 111%. For the same molecule, in assay [4], the fluorescence slope is -0.428 (inactive). Besides, the NADPH fluorescence slope in assay [5] was -6.5e-06 (inactive). Moreover, the slope in assay [6] is 0.00308 (inactive).

The inhibition is the drop in the measured response relative to a control, in per cent.
